# Test results as given in ChEMBL document CHEMBL1201862, “PubChem BioAssay data set” (2004).
# Out of some 57,000 […] screened, about 3,400 (6%) were called active. Rule as the data show it: active = GI50 up to about 1.1 µM and inactive = higher. The list is a sample of the results. Results with a measured potency or affinity are listed apart.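 A five-concentration, 48-hour dose response in 96-well plates underlies each endpoint, interpolated linearly between surrounding concentrations. Here, GI50 denotes the concentration required for 50% inhibition of growth.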
# Tested on: UO-31
# Assay: NCI tumour cell line growth inhibition, 48 h
row,Substance,GI50
1,"CISPLATIN, CHEMBL11359",3.36 µM
2,"[Bis(aminomethyl)dimethylsilane]tetrachloroplatinum(IV), CHEMBL2146190",9.93 µM
3,"[Bis(aminomethyl)ethylmethylsilane]tetrachloroplatinum(IV), CHEMBL2146192",7.48 µM
4,"[Bis(aminomethyl)tetramethylenesilane]dichloropaltinum(II), CHEMBL2146205",22.3 µM
5,"[Bis(aminomethyl)dimethylsilane]dichloroplatinum (II), CHEMBL2146201",55.2 µM
6,"[Bis(aminomethyl)diethylsilane]tetrachloroplatinum(IV), CHEMBL2146203",4.43 µM
7,"[Bis(aminomethyl)pentamethylenesilane]tetrachloropaltinum(IV), CHEMBL2146204",0.731 µM
8,"[Bis(aminomethyl)pentamethylenesilane]dichloropaltinum(II), CHEMBL2146202",3.21 µM
9,"mu-(1,7-nanodiamine-N,N')bis-(cis-aminedichloroplatimum (II)), CHEMBL2146215",44.8 µM
10,"cis-Bis[[(trimethylsilyl)methyl]amino]tetrachloroplatinum(IV), CHEMBL2146191",16.2 µM
11,"[Bis(aminomethyl)tetramethylenesilane]tetrachloropaltinum(IV), CHEMBL2146189",3.73 µM
